Test results: the supplement of paper PMC11417369
± gives the standard deviation of the averaged measurements. Over roughly 25,000 sequences, “ln(normalized median fluorescence intensity)” has its median near 8.6; the highest 2% begin near 10. This excerpt belongs to a sample that is enriched for the highest values.

tested on: PfAP2-EXP AP2 domain (GST-tagged); assay: gcPBM binding intensity (ln(normalized median fluorescence intensity)); higher = stronger DNA binding
Summary of the method: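 GST-tagged P. falciparum DNA-binding domains produced in E. coli were incubated for 1 h on an Agilent 4 × 180k array of primer-extended double-stranded 36-bp intergenic genomic probes with negative controls. Binding intensity is the highest Masliner-normalised natural-log median intensity across replicate spots of either probe orientation, with bound protein detected by Alexa488 anti-GST antibody at 488 nm.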

Sequence	gcPBM binding intensity (ln)
GAAATTAAATGACATACACACTATATTATATATTTT [CACACA_site5693]	8.34 ± 0.35
ATTCATAAAAAGAGGTGTACATTAATATAATATATA [XGTACX_site8283]	8.62 ± 0.35
GGGGGGAGGGTGAATACACACGTAATAATCATAAAC [CACACA_site8502]	10.6 ± 0.22
ATCTTTCAATAATTCACACATATATATATATATATA [CACACA_site4598]	10.2 ± 0.28
TAAATAAAAAAACACACACACATATATATATATATA [CACACA_site2269]	10.2 ± 0.25
TTTGTCATTTTATTATGTACTCAGCATATAGGGGGG [XGTACX_site505]	10.7 ± 0.13
ATATTTTTAGATTCAGAAAAAAGATTCAACTTACTC [CACACA_negctrl_site1357]	8.25 ± 0.45
TATTATTTTTCATATGCATGCAAAAATAAAAAAATA [TGCATGCA_site350]	9.63 ± 0.35
TATAAACACCCATATAAACACACATATAAACCAACA [CACACA_site8790]	8.73 ± 0.43
TAATAAAAAATATATACACACAAATAAATAAATAAA [CACACA_site4037]	8.75 ± 0.62
AAGAAAAGTAAATATGCATGTAGGGTAGGTTATTTT [TGCATGCA_site46]	8.94 ± 0.23
AAAAAAAAAAAACACACACACACACCCATACATACA [CACACA_site707]	8.65 ± 0.56
GTGCATATGTAGATATGTACATATTTATTTATTATT [XGTACX_site7343]	8.38 ± 0.16
TACATATACATATACACACACACACCCAAATAAATA [CACACA_site1344]	8.86 ± 0.51
AAATTTATAAAGAACACACACATATAAATATAAATA [CACACA_site6174]	8.93 ± 0.49
AATGATAAATAAAAAGCATGCAACAAATAAAAATAA [TGCATGCA_site453]	9.84 ± 0.22
TATATGAAGCTATAGACACACATATAAAAATATAAT [CACACA_site4850]	8.64 ± 0.47
ATAATAATAGTAATATGTACATATATATATATATAT [XGTACX_site7437]	10.2 ± 0.53
AAAAAAAAAAAAATTGCATGTAAATGAAATAATAAA [TGCATGCA_site116]	8.89 ± 0.2
GAATATTAAACAAACACACACACATATATATATATA [CACACA_site3382]	10.1 ± 0.32
ACAACATATGTTATCACACACATATAAATATAAATA [CACACA_site7038]	8.41 ± 0.54
ATATACAGAAAAAATTAAAATAAATATGCAAAACAA [CACACA_negctrl_site704]	8.86 ± 0.32
AATAAAAATAATATAGTGCATAATATAAGGAAAAAA	9.07 ± 0.071
ACTTCCTATATTTATGCATGCATTTTATTAAAAAAT [TGCATGCA_site747]	9.92 ± 0.16

Sequence	gcPBM binding intensity (ln)
AAGACAAAACAAAGAAGTACATATATATATATATAT [XGTACX_site4067]	10.3 ± 0.4
ATGCAATAATAATATTGTACGCATATATTTTTTACT [XGTACX_site3384]	8.41 ± 0.3
AAAATGATGTTAATTACACACATCATCTCATAAACA [CACACA_site3017]	8.28 ± 0.4
AGGATACACAGACACACACACATATATATATATATA [CACACA_site907]	10 ± 0.45
AATATTATAAATGTCACACATATATTCAAATATATA [CACACA_site4736]	8.29 ± 0.38
GATATAAACGTATATGTACATATATATATATATATA [GTGCAC_negctrl_site186]	10.2 ± 0.41
ATATATATATATATATGTACATATTATTAATAATAT [XGTACX_site6667]	10.2 ± 0.35
ATATATATATATATATGTACACATATATTTCTTTTC [XGTACX_site3443]	10 ± 0.47
ATATATATATATATATGTACATATTATTATTTTGAT [XGTACX_site4752]	10.1 ± 0.38
AGTTTCCATATGAGGTGTACATATATAATTTATTAT [XGTACX_site2369]	8.72 ± 0.4
AAAAAAATAAATAAATGTACACATATATATATATAT [XGTACX_site4350]	10.2 ± 0.47
ACGGAAAAAGAAAAGGTGCATATGGACACAATATAT	9.35 ± 0.17
CACAGATATATACATACACACATATATACACATATA [CACACA_site6323]	8.58 ± 0.38
ATATATATATATATATGTACATATATTTTTATTTAT [XGTACX_site3508]	10.3 ± 0.26
TATTTTAAAAAAAAAAGTACACATAATATATATAAC [XGTACX_site5416]	8.64 ± 0.26
AAATTAATATATAAAAGTACCCATATATTTAATATA [XGTACX_site3551]	8.21 ± 0.39
TATTAATTTTTATTATGTACATAAATAATTTATATT [XGTACX_site5456]	8.39 ± 0.28
TCTTTCTATTTATAATGTACTCAAAATTATTCTATA [XGTACX_site4867]	8.6 ± 0.36
TCGGGAGGGGGGAAGCGTACATATATAAAATTATTA [XGTACX_site4683]	10.4
TTGATTAAAATTAGTACACACAAAATACATGCGGGG [CACACA_site5284]	9.2 ± 0.3
TTCTAACTTTTAAACACACAAATATAAATAAGTATA [CACACA_site7473]	8.29 ± 0.62
AAGGAATAATATAAAACACACACATAAATATAAATA [CACACA_site9115]	8.68 ± 0.26
TTTTCATATATTTATTGTACATATTACATATATAAT [XGTACX_site2425]	8.71 ± 0.23
